What was measured:
Conditions in all cases: inducer concentration 5 mM; 6 h; Cupriavidus necator H16; minimal medium + 0.4% gluconate
[1] = system: AcoR/P_H16_RS19445 acetoin biosensor (pEH052); experiment: relative induction of RFP reporter vs primary effector; higher = stronger activation
Method: (§1)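 Orthogonality screen of 21 primary inducers against 21 transcription factor/inducible promoter–mRFP biosensors in C. necator H16 in minimal medium, robotic 96-well format, 5 mM inducer, 30 °C. OD-normalised RFP fluorescence was read 6 h later and expressed as relative induction (%) = 100 × (FL compound − FL uninduced)/(FL primary inducer − FL uninduced); mean of n=4. Cognate pairs (100% by definition) omitted.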

[2] = system: AraC/P_araBAD L-arabinose biosensor (pEH176); experiment: as above
Method: as §1

[3] = system: BadR/P_H16_RS27200 cyclohexanecarboxylate biosensor (pEH159); experiment: as above
Method: as §1

[4] = system: BenM/P_H16_RS09790 benzoate biosensor (pEH148); experiment: as above
Method: as §1

[5] = system: FdsR/P_H16_RS03165 formate biosensor (pEH134); experiment: as above
Method: as §1

[6] = system: GabR/P_H16_RS23655 GABA biosensor (pEH256); experiment: as above
Method: as §1

[7] = system: HpdA/P_H16_RS24175 L-tyrosine biosensor (pEH158); experiment: as above
Method: as §1

[8] = system: NahR/P_H16_RS08125 salicylate biosensor (pEH042); experiment: as above
Method: as §1

[9] = system: OapR/P_H16_RS01330 beta-alanine biosensor (pEH147); experiment: as above
Method: as §1

[10] = system: PcaQ/P_H16_RS30145 3,4-dihydroxybenzoate biosensor (pEH161); experiment: as above
Method: as §1

[11] = system: PhgR/P_H16_RS05530 phenylglyoxylate biosensor (pEH155); experiment: as above
Method: as §1

[12] = system: SauR/P_H16_RS13695 sulfonatoacetate biosensor (pEH157); experiment: as above
Method: as §1

[13] = system: TtdR/P_H16_RS10665 tartrate biosensor (pEH083); experiment: as above
Method: as §1

[14] = system: XdhR/P_H16_RS05055 xanthine biosensor (pEH154); experiment: as above
Method: as §1

[15] = system: heterologous L-rhamnose-inducible system; experiment: as above
Method: as §1

[16] = system: heterologous acrylate-inducible system; experiment: as above
Method: as §1

[17] = system: heterologous cumate-inducible system; experiment: as above
Method: as §1

[18] = system: heterologous itaconate-inducible system; experiment: as above
Method: as §1

[19] = system: PhgR/P_H16_RS05530 phenylglyoxylate biosensor (pEH155); experiment: relative induction of RFP reporter vs primary effector (background-corrected); higher = stronger activation of the biosensor
Method: (§2)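 C. necator H16 strains, each carrying one of 21 transcription factor/inducible promoter–mRFP biosensor plasmids, were grown in minimal medium in 96-well plates (robotic platform). Each was exposed to 46 structurally or metabolically related compounds at 5 mM at 30 °C. OD-normalised RFP fluorescence was read 6 h later and expressed as relative induction (%) = 100 × (FL compound − FL uninduced)/(FL primary inducer − FL uninduced); mean of n=4.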

[20] = system: AcoR/P_H16_RS19445 acetoin biosensor (pEH052); experiment: as above
Method: as §2

[21] = system: AraC/P_araBAD L-arabinose biosensor (pEH176); experiment: as above
Method: as §2

[22] = system: BenM/P_H16_RS09790 benzoate biosensor (pEH148); experiment: as above
Method: as §2

[23] = system: FdsR/P_H16_RS03165 formate biosensor (pEH134); experiment: as above
Method: as §2

[24] = system: GabR/P_H16_RS23655 GABA biosensor (pEH256); experiment: as above
Method: as §2

[25] = system: HpdR/P_H16_RS18295 3-hydroxypropanoate biosensor (pEH010); experiment: as above
Method: as §2

[26] = system: KynR/P_H16_RS14030 L-kynurenine biosensor (pEH136); experiment: as above
Method: as §2

[27] = system: NahR/P_H16_RS08125 salicylate biosensor (pEH042); experiment: as above
Method: as §2

[28] = system: OapR/P_H16_RS01330 beta-alanine biosensor (pEH147); experiment: as above
Method: as §2

[29] = system: PcaQ/P_H16_RS30145 3,4-dihydroxybenzoate biosensor (pEH161); experiment: as above
Method: as §2

[30] = system: PhhR/P_H16_RS18365 L-phenylalanine biosensor (pEH137); experiment: as above
Method: as §2

[31] = system: SauR/P_H16_RS13695 sulfonatoacetate biosensor (pEH157); experiment: as above
Method: as §2

[32] = system: TtdR/P_H16_RS10665 tartrate biosensor (pEH083); experiment: as above
Method: as §2

[33] = system: XdhR/P_H16_RS05055 xanthine biosensor (pEH154); experiment: as above
Method: as §2

[34] = system: heterologous inducible system pEH002 (rhamnose/acrylate/cumate/itaconate set); experiment: as above
Method: as §2

[35] = system: heterologous inducible system pEH020 (rhamnose/acrylate/cumate/itaconate set); experiment: as above
Method: as §2

[36] = system: heterologous inducible system pEH040 (rhamnose/acrylate/cumate/itaconate set); experiment: as above
Method: as §2

[37] = system: heterologous inducible system pEH086 (rhamnose/acrylate/cumate/itaconate set); experiment: as above
Method: as §2
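Wherever relative induction of RFP reporter vs primary effector (background-corrected) is given: RFP excited at 585 nm with emission read at 620 nm, culture medium blanks subtracted from fluorescence and absorbance prior to normalisation.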

Nc1ccccc1C(=O)C[C@H](N)C(=O)O [L-kynurenine]
relative induction of RFP reporter [1]: -1.84% | relative induction of RFP reporter [2]: -0.00708% | relative induction of RFP reporter [3]: -0.604% | relative induction of RFP reporter [4]: -0.0309% | relative induction of RFP reporter [5]: -4.32% | relative induction of RFP reporter [6]: -1.24% | relative induction of RFP reporter [7]: 0.183% | relative induction of RFP reporter [8]: 0.00391% | relative induction of RFP reporter [9]: 0.521% | relative induction of RFP reporter [10]: -0.136% | relative induction of RFP reporter [11]: -0.296% | relative induction of RFP reporter [12]: 0.00419% | relative induction of RFP reporter [13]: -0.312% | relative induction of RFP reporter [14]: -0.483% | relative induction of RFP reporter [15]: -0.00942% | relative induction of RFP reporter [16]: -1.79% | relative induction of RFP reporter [17]: -0.886% | relative induction of RFP reporter [18]: -0.412%

O=c1[nH]c(=O)c2nc[nH]c2[nH]1 [xanthine]
relative induction of RFP reporter [1]: -1.36% | relative induction of RFP reporter [2]: 0.0252% | relative induction of RFP reporter [3]: -0.537% | relative induction of RFP reporter [4]: -0.0092% | relative induction of RFP reporter [5]: -4.71% | relative induction of RFP reporter [6]: -1.02% | relative induction of RFP reporter [7]: -0.0594% | relative induction of RFP reporter [8]: 0.0144% | relative induction of RFP reporter [9]: 1.27% | relative induction of RFP reporter [10]: -0.198% | relative induction of RFP reporter [11]: -0.06% | relative induction of RFP reporter [12]: 0.0306% | relative induction of RFP reporter [13]: 0.737% | relative induction of RFP reporter [15]: 0.0204% | relative induction of RFP reporter [16]: -1.68% | relative induction of RFP reporter [17]: -0.479% | relative induction of RFP reporter [18]: 0.00052%

O=CC(=O)O
relative induction of RFP reporter [19]: -0.587%

O=C(O)CCO [3-hydroxypropanoate]
relative induction of RFP reporter [1]: -1.52% | relative induction of RFP reporter [2]: -0.0357% | relative induction of RFP reporter [3]: 0.0132% | relative induction of RFP reporter [4]: -0.029% | relative induction of RFP reporter [5]: -8.81% | relative induction of RFP reporter [6]: -1.71% | relative induction of RFP reporter [7]: -0.172% | relative induction of RFP reporter [8]: 0.0108% | relative induction of RFP reporter [9]: 3.75% | relative induction of RFP reporter [10]: -0.224% | relative induction of RFP reporter [11]: -0.286% | relative induction of RFP reporter [12]: -0.00696% | relative induction of RFP reporter [13]: -0.346% | relative induction of RFP reporter [14]: -0.715% | relative induction of RFP reporter [15]: 0.00446% | relative induction of RFP reporter [16]: 2.83% | relative induction of RFP reporter [17]: -0.514% | relative induction of RFP reporter [18]: 0.017%

O=C(O)C(O)C(=O)O [tartronic acid]
relative induction of RFP reporter [20]: 0.914% | relative induction of RFP reporter [21]: -0.0176% | relative induction of RFP reporter [22]: 0.0119% | relative induction of RFP reporter [23]: -1.37% | relative induction of RFP reporter [24]: -0.481% | relative induction of RFP reporter [25]: 0.0561% | relative induction of RFP reporter [26]: 0.115% | relative induction of RFP reporter [27]: 0.00865% | relative induction of RFP reporter [28]: 0.0759% | relative induction of RFP reporter [29]: -0.0557% | relative induction of RFP reporter [19]: -0.449% | relative induction of RFP reporter [30]: -0.338% | relative induction of RFP reporter [31]: 0.0532% | relative induction of RFP reporter [32]: 0.714% | relative induction of RFP reporter [33]: -0.218% | relative induction of RFP reporter [34]: 0.00666% | relative induction of RFP reporter [35]: -0.0821% | relative induction of RFP reporter [36]: 0.945% | relative induction of RFP reporter [37]: 0.0674%
